According to article PMC7862700, “An all-to-all approach to the identification of sequence-specific readers for epigenetic DNA modifications on cytosine”:

Experiments:
Assay in all cases: DAPPL (digital affinity profiling via proximity ligation, sequencing); 10 mM Tris-HCl pH 7.5, 50 mM NaCl, 1 mM DTT, 4% glycerol, room temperature, 30 min; GST-TFs on glutathione beads, 16-mer random dsDNA library, 0.1% formaldehyde crosslink after washing; high values mean tight binding
Conditions in all cases: protein: recombinant; tags: N-terminal GST; dsDNA, one strand shown
[1] = biological target: T1, FEV (Homo sapiens, UniProt Q99581 1-238)
T1 sequence: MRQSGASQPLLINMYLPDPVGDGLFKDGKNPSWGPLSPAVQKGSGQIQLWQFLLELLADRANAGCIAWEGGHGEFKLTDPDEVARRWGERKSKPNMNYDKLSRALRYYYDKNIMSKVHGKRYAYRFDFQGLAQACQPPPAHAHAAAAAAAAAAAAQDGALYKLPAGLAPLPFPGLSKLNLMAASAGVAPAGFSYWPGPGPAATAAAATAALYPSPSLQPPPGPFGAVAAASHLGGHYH
In short: (§1)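 Pools of DNA-barcoded human transcription factors, expressed in yeast as GST fusions on glutathione beads and combined with a tag-only sample, were incubated with 200 nmole of a 16-mer random double-stranded DNA library. Incubation took 30 min at room temperature in Tris/NaCl/DTT/glycerol buffer and was followed by washing, 0.1% formaldehyde crosslinking, proximity ligation (BsaI/T4 ligase, 1 h, 37 °C), PCR amplification and sequencing on an Illumina NextSeq500. Binding signal is the ratio of a hexamer's read frequency for a factor to its frequency for the tag-only sample.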

[2] = biological target: ETV5 (Homo sapiens, UniProt P41161 1-510)
Sequence of ETV5 (P41161 whole entry): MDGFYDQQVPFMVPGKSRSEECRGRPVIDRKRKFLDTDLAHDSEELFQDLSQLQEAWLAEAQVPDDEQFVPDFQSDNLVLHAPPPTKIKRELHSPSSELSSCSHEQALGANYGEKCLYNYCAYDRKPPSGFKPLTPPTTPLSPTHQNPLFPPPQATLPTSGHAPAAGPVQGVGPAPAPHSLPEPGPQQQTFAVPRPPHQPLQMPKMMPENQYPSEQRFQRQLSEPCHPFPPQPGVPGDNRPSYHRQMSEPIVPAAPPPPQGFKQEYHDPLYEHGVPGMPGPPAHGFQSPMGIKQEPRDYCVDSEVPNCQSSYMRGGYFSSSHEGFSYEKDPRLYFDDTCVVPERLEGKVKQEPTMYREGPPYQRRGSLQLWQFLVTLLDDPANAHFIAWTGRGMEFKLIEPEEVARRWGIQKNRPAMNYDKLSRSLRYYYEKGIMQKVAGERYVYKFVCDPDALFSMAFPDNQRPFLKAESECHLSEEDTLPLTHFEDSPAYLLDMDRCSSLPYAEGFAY
In short: as §1

[3] = biological target: T2, SPIC (Homo sapiens, UniProt Q8N5J4 1-248)
T2 sequence: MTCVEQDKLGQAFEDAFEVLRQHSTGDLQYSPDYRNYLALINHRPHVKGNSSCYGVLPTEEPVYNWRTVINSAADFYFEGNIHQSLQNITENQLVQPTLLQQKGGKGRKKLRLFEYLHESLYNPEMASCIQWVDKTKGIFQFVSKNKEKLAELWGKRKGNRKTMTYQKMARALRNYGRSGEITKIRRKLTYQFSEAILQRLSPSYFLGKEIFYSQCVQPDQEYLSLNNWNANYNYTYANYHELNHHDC
In short: as §1

[4] = biological target: ELF4 (Homo sapiens, UniProt Q99607 1-663)
Sequence of ELF4 (Q99607 whole entry): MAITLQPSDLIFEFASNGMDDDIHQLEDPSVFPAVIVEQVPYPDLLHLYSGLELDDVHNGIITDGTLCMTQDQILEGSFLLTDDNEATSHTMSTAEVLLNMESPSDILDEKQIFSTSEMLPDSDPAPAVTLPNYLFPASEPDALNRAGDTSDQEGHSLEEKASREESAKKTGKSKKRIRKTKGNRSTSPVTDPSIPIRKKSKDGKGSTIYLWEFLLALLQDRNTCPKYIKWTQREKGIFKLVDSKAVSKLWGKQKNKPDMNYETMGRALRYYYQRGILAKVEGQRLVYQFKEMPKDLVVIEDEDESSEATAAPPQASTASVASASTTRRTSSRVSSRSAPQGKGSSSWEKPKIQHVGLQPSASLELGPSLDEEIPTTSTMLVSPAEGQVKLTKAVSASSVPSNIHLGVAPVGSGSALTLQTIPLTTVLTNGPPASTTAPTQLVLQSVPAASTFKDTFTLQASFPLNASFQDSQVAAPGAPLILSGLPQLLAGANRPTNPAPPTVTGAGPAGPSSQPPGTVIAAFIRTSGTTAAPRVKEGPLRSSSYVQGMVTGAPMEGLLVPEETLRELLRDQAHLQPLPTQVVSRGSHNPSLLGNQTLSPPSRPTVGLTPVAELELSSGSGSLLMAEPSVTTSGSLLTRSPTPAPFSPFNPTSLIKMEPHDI
In short: as §1

[5] = biological target: T3, ELK4 (Homo sapiens, UniProt P28324-2 1-405)
T3 sequence: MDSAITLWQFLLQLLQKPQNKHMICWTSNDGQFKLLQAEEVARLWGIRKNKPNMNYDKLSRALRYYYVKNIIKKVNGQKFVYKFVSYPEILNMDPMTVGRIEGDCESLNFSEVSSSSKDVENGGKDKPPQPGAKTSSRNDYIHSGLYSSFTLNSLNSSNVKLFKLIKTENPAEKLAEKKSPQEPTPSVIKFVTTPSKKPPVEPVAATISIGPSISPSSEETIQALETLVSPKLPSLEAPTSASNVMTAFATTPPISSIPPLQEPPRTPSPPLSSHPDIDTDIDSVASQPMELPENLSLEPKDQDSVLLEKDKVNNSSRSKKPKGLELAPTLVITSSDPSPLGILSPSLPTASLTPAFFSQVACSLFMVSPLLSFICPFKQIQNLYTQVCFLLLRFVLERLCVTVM
In short: as §1

[6] = biological target: T4, ETV2 (Homo sapiens, UniProt O00321 1-342)
T4 sequence: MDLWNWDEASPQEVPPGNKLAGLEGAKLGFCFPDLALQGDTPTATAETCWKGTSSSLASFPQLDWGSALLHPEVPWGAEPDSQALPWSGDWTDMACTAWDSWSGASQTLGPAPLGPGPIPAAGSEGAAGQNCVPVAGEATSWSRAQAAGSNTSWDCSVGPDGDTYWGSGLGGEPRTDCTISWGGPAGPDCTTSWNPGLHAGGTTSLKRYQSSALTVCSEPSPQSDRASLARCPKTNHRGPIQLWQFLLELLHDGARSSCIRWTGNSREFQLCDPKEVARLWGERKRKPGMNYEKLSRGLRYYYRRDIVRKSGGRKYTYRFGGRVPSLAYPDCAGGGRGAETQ
In short: as §1

[7] = biological target: T5, ELF3 (Homo sapiens, UniProt P78545 1-371)
T5 sequence: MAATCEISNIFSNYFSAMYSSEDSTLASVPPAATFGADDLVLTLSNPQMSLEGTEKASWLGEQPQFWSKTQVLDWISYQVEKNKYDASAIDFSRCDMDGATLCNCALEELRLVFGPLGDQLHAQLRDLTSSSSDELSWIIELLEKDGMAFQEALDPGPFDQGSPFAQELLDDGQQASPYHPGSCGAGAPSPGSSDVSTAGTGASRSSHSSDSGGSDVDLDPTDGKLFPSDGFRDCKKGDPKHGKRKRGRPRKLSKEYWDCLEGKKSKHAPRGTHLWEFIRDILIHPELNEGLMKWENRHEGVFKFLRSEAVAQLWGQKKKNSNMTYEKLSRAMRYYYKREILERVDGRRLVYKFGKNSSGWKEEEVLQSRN
In short: as §1

[8] = biological target: ETV1 (Homo sapiens, UniProt P50549 1-477)
Sequence of ETV1 (P50549 whole entry): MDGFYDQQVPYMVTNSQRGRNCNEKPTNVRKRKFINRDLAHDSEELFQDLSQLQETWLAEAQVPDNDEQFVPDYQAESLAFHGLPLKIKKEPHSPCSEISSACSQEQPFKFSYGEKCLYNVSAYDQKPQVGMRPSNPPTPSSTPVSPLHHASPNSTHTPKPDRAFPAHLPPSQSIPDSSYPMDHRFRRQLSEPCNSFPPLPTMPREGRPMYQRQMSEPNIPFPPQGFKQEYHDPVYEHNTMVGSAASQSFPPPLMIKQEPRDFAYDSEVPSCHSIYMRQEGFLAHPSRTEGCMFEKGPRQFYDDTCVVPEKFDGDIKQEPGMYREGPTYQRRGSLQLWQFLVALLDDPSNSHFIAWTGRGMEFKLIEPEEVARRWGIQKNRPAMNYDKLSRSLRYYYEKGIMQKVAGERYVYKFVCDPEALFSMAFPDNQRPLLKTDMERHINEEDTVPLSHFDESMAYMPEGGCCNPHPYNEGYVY
In short: as §1

Sequence	binding signal [1]	binding signal [2]	binding signal [3]	binding signal [4]	binding signal [5]	binding signal [6]	binding signal [7]	binding signal [8]
GCGTCC	1.36 fold enrichment (6-mer frequency, TF over GST control)	1.16 fold enrichment (6-mer frequency, TF over GST control)	1.23 fold enrichment (6-mer frequency, TF over GST control)	1.2 fold enrichment (6-mer frequency, TF over GST control)	1.25 fold enrichment (6-mer frequency, TF over GST control)	1.08 fold enrichment (6-mer frequency, TF over GST control)	1.37 fold enrichment (6-mer frequency, TF over GST control)	1.26 fold enrichment (6-mer frequency, TF over GST control)
AAGTGT	1.28 fold enrichment (6-mer frequency, TF over GST control)	1.33 fold enrichment (6-mer frequency, TF over GST control)	1.6 fold enrichment (6-mer frequency, TF over GST control)	1.3 fold enrichment (6-mer frequency, TF over GST control)	1.21 fold enrichment (6-mer frequency, TF over GST control)	1.37 fold enrichment (6-mer frequency, TF over GST control)	1.43 fold enrichment (6-mer frequency, TF over GST control)	1.39 fold enrichment (6-mer frequency, TF over GST control)
GCACGC	1.08 fold enrichment (6-mer frequency, TF over GST control)	1.04 fold enrichment (6-mer frequency, TF over GST control)	1.06 fold enrichment (6-mer frequency, TF over GST control)	1.11 fold enrichment (6-mer frequency, TF over GST control)	1.05 fold enrichment (6-mer frequency, TF over GST control)	1.18 fold enrichment (6-mer frequency, TF over GST control)	1.13 fold enrichment (6-mer frequency, TF over GST control)	1.16 fold enrichment (6-mer frequency, TF over GST control)
GTTTCA	1.31 fold enrichment (6-mer frequency, TF over GST control)	1.26 fold enrichment (6-mer frequency, TF over GST control)	1.06 fold enrichment (6-mer frequency, TF over GST control)	1.33 fold enrichment (6-mer frequency, TF over GST control)	1.28 fold enrichment (6-mer frequency, TF over GST control)	1.15 fold enrichment (6-mer frequency, TF over GST control)	1.28 fold enrichment (6-mer frequency, TF over GST control)	1.43 fold enrichment (6-mer frequency, TF over GST control)
CACCCC	1.22 fold enrichment (6-mer frequency, TF over GST control)	1.18 fold enrichment (6-mer frequency, TF over GST control)	1.41 fold enrichment (6-mer frequency, TF over GST control)	1.18 fold enrichment (6-mer frequency, TF over GST control)	1.47 fold enrichment (6-mer frequency, TF over GST control)	1.13 fold enrichment (6-mer frequency, TF over GST control)	1.11 fold enrichment (6-mer frequency, TF over GST control)	1.28 fold enrichment (6-mer frequency, TF over GST control)
CGCCGC	1.24 fold enrichment (6-mer frequency, TF over GST control)	1.13 fold enrichment (6-mer frequency, TF over GST control)	1.22 fold enrichment (6-mer frequency, TF over GST control)	1.26 fold enrichment (6-mer frequency, TF over GST control)	1.05 fold enrichment (6-mer frequency, TF over GST control)	1.03 fold enrichment (6-mer frequency, TF over GST control)	1.26 fold enrichment (6-mer frequency, TF over GST control)	1.29 fold enrichment (6-mer frequency, TF over GST control)
ACACAC	1.18 fold enrichment (6-mer frequency, TF over GST control)	1.15 fold enrichment (6-mer frequency, TF over GST control)	1.23 fold enrichment (6-mer frequency, TF over GST control)	1.21 fold enrichment (6-mer frequency, TF over GST control)	1.21 fold enrichment (6-mer frequency, TF over GST control)	1.33 fold enrichment (6-mer frequency, TF over GST control)	1.23 fold enrichment (6-mer frequency, TF over GST control)	1.17 fold enrichment (6-mer frequency, TF over GST control)
